The list is not random: actives were taken first. Their share in the collection is about 8.9%.
KB-V1 MDR tox: kills drug-selected multidrug resistant KB-V1 cells. actives 3.4% (n = 400,000). KB-V1 MDR cells viability, CellTiter-Glo, 72 h. AID 1347076. Potency, µM (doses to about 46.1 µM), most hits filed as cytotoxic; also: potency is read from the fitted curve at half-maximal effect; % is scaled to controls: 0 for no effect and ±100 for the full control effect; nearly all actives have a fitted effect of over 60% in size
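Cells of the MDR subline KB-V1 are plated, dosed with compound at multiple concentrations, and incubated 72 h at 37 degrees C; CellTiter-Glo is then added and luminescence read after 10 min.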
SW480 rerep: DNA re-replication induction in SW480 cells; SW480 DNA re-replication, Hoechst DNA content imaging, 48 h; Potency, µM (titrated, usually from 46.1 µM), for the others: at the top dose re-replication activation, most hits filed as activators; actives 1.8% (n = 340,000); also: potency is read from the fitted curve at half-maximal effect; % of control where 0% means no effect; nearly all actives have a fitted effect of over 55% in size
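Image-based read-out: total Hoechst fluorescence of nuclei (405 nm excitation, 500-530 nm emission), with hits raising the fraction of high-intensity nuclei. SW480 colon cells incubated 48 hr with compounds at 37 C.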
D3 antag: blocks the human D3 dopamine receptor | max response, negative = inhibition, % | P35462 | AID 652054 | D3R cells, DiscoveRx beta-arrestin luminescence, antagonist mode; stronger effect = lower value | actives 2.5% (n = 360,000); in the data active = max response below about -50%; inconclusive = no clear call, values can overlap the other calls; also: % is scaled to controls: 0 for no effect and ±100 for the full control effect
Target sequence (P35462 whole entry, looked up): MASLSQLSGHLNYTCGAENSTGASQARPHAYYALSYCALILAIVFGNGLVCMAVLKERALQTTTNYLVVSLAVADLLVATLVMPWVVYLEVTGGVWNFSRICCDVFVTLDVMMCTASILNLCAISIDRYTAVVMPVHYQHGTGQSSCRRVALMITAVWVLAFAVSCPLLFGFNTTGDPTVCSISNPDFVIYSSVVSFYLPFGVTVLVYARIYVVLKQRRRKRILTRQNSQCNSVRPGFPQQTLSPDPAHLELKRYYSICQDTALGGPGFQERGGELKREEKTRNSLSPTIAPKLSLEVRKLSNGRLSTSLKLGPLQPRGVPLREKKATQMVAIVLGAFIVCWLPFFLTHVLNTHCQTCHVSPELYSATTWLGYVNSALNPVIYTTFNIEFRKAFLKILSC
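Cells expressing the human receptor were seeded at 1500 cells/well, incubated overnight at 37 degrees C in 5% CO2, then exposed to library compounds with dopamine controls for 90 minutes at 37 degrees C before luminescent detection.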
MCF10A rereplic: inducers of DNA re-replication in MCF 10A breast cells; AID 624296; actives 2.9% (n = 350,000); Potency, µM (titrated, usually from 46.1 µM), without a hit: top-dose activity, positive = re-replication, most hits filed as activators; MCF 10A DNA re-replication, Hoechst nuclear intensity, 48 h; also: potency is read from the fitted curve at half-maximal effect; % of control where 0% means no effect; nearly all actives have a fitted effect of over 50% in size
DRD3 agonist: activates the human D3 dopamine receptor; max activation, %; D3R DiscoveRx beta-arrestin cells, luminescence, 90 min; actives 0.58% (n = 410,000); in the data active = max activation above about 30%; also: 0% is about no effect
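Cells at 1500/well, incubated overnight, then treated with pinned compounds (dopamine as control) for 90 min at 37 degrees C. DiscoveRx reagent added for 30 - 60 minutes at room temperature; luminescence read.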
KB-3-1 cytotox: kills parental KB-3-1 adenocarcinoma cells | Potency, µM (series often up to 46.1 µM), usual class: cytotoxic | actives 1.4% (n = 400,000) | KB-3-1 viability, CellTiter-Glo ATP luminescence, 72 h; also: potency is read from the fitted curve at half-maximal effect; % is scaled to controls: 0 for no effect and ±100 for the full control effect; nearly all actives have a fitted effect of over 60% in size
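Parental KB-3-1 viability, qHTS format: 72 h compound exposure, 37 °C; CellTiter-Glo; media-only wells and DMSO plates as controls; concentration-effect fits on corrected data.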
Numbers without * were called inactive; i = inactive; ? = inconclusive; / = no result shown. Unless noted, calls follow the shape of the dose curve; as a rule, active = well fitted curve in the direction sought with a large enough effect; inconclusive = small, poorly fitted or top-dose-only effect, or another doubt; inactive = no such curve, though single readings can be large; an effect the other way counts as inactive or inconclusive.

SMILES | KB-V1 MDR tox | SW480 rerep | D3 antag | MCF10A rereplic | DRD3 agonist | KB-3-1 cytotox
Cc1ccc(CCc2nnc(SCC(=O)Nc3cc(Cl)ccc3Cl)n2-c2ccccc2)o1 | 14.6µM* | 10.7% | -5.9 | ? | 1.1 | i
COc1ccccc1NC(=O)Cn1c(=O)n(CC2CCC(C(=O)NCCc3ccccc3)CC2)c(=O)c2ccccc21 (configuration not stated) | i | / | / | / | 0.3 | i
CSCC[C@H](NC(=O)[C@@H]1Cc2ccccc2CN1)C(=O)NC[C@H]1CC[C@H](C(=O)O)CC1 | i | -11.4% | 2.1 | -0.9% | -2.4 | i
CC(C)(C)c1ccc(C(=O)Nc2cccc([N+](=O)[O-])c2)cc1 | 11.6µM* | -79.4% | ? | ? | -4.2 | ?
N/C(=N\N=C\c1ccc([N+](=O)[O-])cc1)c1nonc1N | i | -10.7% | -3.2 | -3.9% | 0.8 | i
CCOC(=O)C1(C)CCCCCN1C(=O)c1ccc(C(=O)OC)cc1 (configuration not stated) | i | / | -21.7 | / | -7.6 | i
CC1CCN(c2c(NCc3ccc(C(=O)N(C)C4CCCCC4)cc3)c(=O)c2=O)CC1 | i | -0.3% | ? | 2.3% | -11.7 | i
CCCn1c2ccccc2c2cnn(CC(=O)N(CCCOC)Cc3ccco3)c(=O)c21 | ? | / | / | / | 1.8 | ?
CCOC(=O)c1ccc(NC(=O)c2cn(-c3ccccc3)nc2-c2ccc(Br)cc2)cc1 | i | / | / | / | 2.0 | i
CCOC(=O)c1ccc(NC(=O)c2cc(C)nc3ccccc23)cc1 | i | -0.9% | 4.0 | ? | 1.4 | i
Oc1ccc(NCc2ccccc2OCc2ccccc2)cc1 | i | 14.6µM* | 1.6 | 23.1µM* | -0.8 | i
Cc1cccc(N2CCN(C(=O)c3ccc4nc(-c5ccco5)c(-c5ccco5)nc4c3)CC2C)c1 (configuration not stated) | i | ? | 2.8 | 11.6µM* | 8.6 | ?
CC(C)(C)c1ccc(-c2cc(-c3ccccc3O)[nH]n2)cc1 | ? | ? | 5.3 | 9.2µM* | -2.0 | ?
O=C(O)c1ccc(-c2ccc(/C=C3\NC(=O)N(Cc4ccc(Cl)cc4)C3=O)o2)cc1 | i | 10.3µM* | -5.3 | 2.06µM* | -6.2 | i
CCSc1nc2c([nH]c3ccccc32)c(=O)n1-c1ccc(OC)cc1 | i | / | / | / | -3.3 | i
Cc1[nH]n2c(=O)cc(-c3ccccc3Cl)nc2c1-c1ccccc1 | i | / | / | / | -6.0 | 6.51µM*
CCCOc1ccc(CN(C(=O)c2cccc(OC)c2)C2CCS(=O)(=O)C2)cc1 (configuration not stated) | i | -26.6% | -11.2 | -7.2% | -7.8 | i
Cc1cccc(C)c1-n1nnnc1C(c1cccc2ccccc12)N1CCN(C/C=C/c2ccccc2)CC1 (configuration not stated) | i | / | -107.5* | / | -10.9 | i
O=C(N/N=C/c1ccc([N+](=O)[O-])o1)c1ccc(NS(=O)(=O)c2cccs2)cc1 | ? | ? | -16.6 | 18.4µM* | -18.0 | ?
CCN1c2ccccc2-c2nc3ccccc3n2C1c1ccco1 (configuration not stated) | i | ? | -50.3* | ? | 1.3 | ?
Cc1ccc(C(=O)OC(C)C(=O)NC2CCCCC2C)s1 (configuration not stated) | 20.6µM* | -5.2% | -22.2 | 6.0% | -1.2 | i
CCCCCCCCCC1NC(C(=O)O)Cc2c1[nH]c1ccccc21 (configuration not stated) | i | / | -11.9 | / | -3.3 | i
N=c1c(C(=O)NC2CCCC2)cc2c(=O)n3ccccc3nc2n1CCCN1CCOCC1 | i | ? | -1.3 | ? | -14.0 | i
COc1ccc(-n2nc3cc(C)c(NC(=O)c4ccc(-c5ccc(Cl)cc5)o4)cc3n2)cc1 | ? | / | / | / | -3.6 | i
CSCCC(NS(=O)(=O)c1ccc2c(c1)OCCO2)C(=O)N(C)Cc1ccc(C)cc1 (configuration not stated) | ? | 17.7% | 11.3 | ? | 1.4 | i
SMILES | KB-V1 MDR tox | SW480 rerep | D3 antag | MCF10A rereplic | DRD3 agonist | KB-3-1 cytotox
c1cn2c(NC3CCCCC3)c(-c3ccc(SC4CCCCC4)cc3)nc2cn1 | i | -1.5% | 35.4 | ? | 1.0 | i
CCC(CC)C(=O)N(CCc1ccc(OC)cc1)Cc1nc2ccccc2c(=O)[nH]1 | ? | 20.6µM* | 8.6 | 23.1µM* | 7.2 | i
COCCNc1nc2sc3c(c2c(=O)n1Cc1ccco1)CCCCC3 | i | -9.5% | 9.1 | 8.2µM* | -1.0 | i
CC(C)(C)NC(=O)c1oc2ccccc2c1NC(=O)c1ccc(F)cc1 | i | / | / | / | -11.6 | i
O=[N+]([O-])c1ccc2c(c1)Cc1cc(F)ccc1-2 | ? | -2.3% | 1.9 | -28.5% | -11.4 | i
CN1CCN(CCCNC(=O)c2ccc(/C=C3\Sc4ccccc4N(Cc4ccccc4F)C3=O)cc2)CC1 | i | 20.6µM* | 16.4 | 16.4µM* | -2.1 | i
CC(=O)c1cccc(CN2CCN(C3CCCCC3)C(CCO)C2)c1 (configuration not stated) | i | -2.1% | -54.3* | -0.4% | -7.0 | i
COc1ccc(N2CCN(C(=O)CN3C(=O)NC(C)(c4ccc5ccccc5c4)C3=O)CC2)cc1 (configuration not stated) | 2.31µM* | 13.9% | 0.9 | 3.4% | -4.8 | 23.1µM*
CC1CCCN(CCOCCOc2ccc(Br)cc2Cl)C1 (configuration not stated) | i | ? | -82.5* | ? | 0.2 | ?
O=Cc1ccc(OCCCOc2cccc3cccnc23)cc1 | i | -7.4% | -0.8 | 8.5% | -5.4 | i
O=C(NCc1ccccc1Cl)c1cc(-c2ccccc2)n[nH]1 | i | / | / | / | -5.6 | i
Cn1c(=O)c2c([nH]c(=S)n2CCCc2ccccc2)n(C)c1=O | i | 23.2% | 0.0 | 7.2% | 5.7 | i
CCc1cccc(CC)c1NS(=O)(=O)c1ccc2c(c1)CCN2C(=O)C1CC1 | i | / | / | / | 3.0 | i
COc1cc(C(=O)OCC(=O)NC2CCCC2)cc(NC(=O)c2ccco2)c1OC | 4.61µM* | -10.1% | 20.9 | 1.9% | 6.0 | i
COc1ccc(C(=O)/C(C#N)=N/Nc2cccc([N+](=O)[O-])c2)cc1 | 5.8µM* | ? | 27.8 | ? | 5.5 | ?
C[C@@H]1CCC(=O)N(CC[C@H](N=[N+]=[N-])c2ccccc2)CC1 | ? | -18.7% | 40.7 | 0.1% | -2.2 | i

Bioassay records deposited in PubChem BioAssay by National Center for Advancing Translational Sciences (NCATS).
